PubChem BioAssay (EPA / NIEHS)
Active and inactive are the calls of the source. Rule for the calls: active = hit-call score of the fitted dose curve at least 0.9, where 1 is the maximum; inactive = score below 0.9.

assay: ATG_Sox_CIS: Attagene CIS-FACTORIAL HepG2 Assay for human SRY-box transcription factor (SOX) (AID 2282960); conditions: HepG2 Attagene cis-factorial SOX reporter, mRNA; actives raise or lower the signal
Protocol: ATG_CIS is a cell-based, multiplexed-readout assay that uses HepG2, a human liver cell line, with measurements taken at 24 hours after chemical dosing in a 24-well plate.ATG_Sox_CIS is one of 52 assay component(s) measured or calculated from the ATG_CIS assay. It is designed to make measurements of mRNA induction, a form of inducible reporter, as detected with fluorescence intensity signals by Reverse transcription polymerase chain reaction (RT-PCR) and Capillary electrophoresis technology.Data from the assay component ATG_Sox_CIS was analyzed into 1 assay endpoint. This assay endpoint, ATG_Sox_CIS, was analyzed with bidirectional fitting relative to DMSO as the negative control and baseline of activity. Using a type of inducible reporter, measures of mRNA for gain or loss-of-signal activity can be used to understand the reporter gene at the transcription factor-level as they relate to the gene SOX1. Furthermore, this assay endpoint can be referred to as a primary readout, because this assay has produced multiple assay endpoints where this one serves a reporter gene function. To generalize the intended target to other relatable targets, this assay endpoint is annotated to the dna binding intended target family, where the subfamily is HMG box protein.
Human liver HepG2 cells are transiently transfected with multiple reporter transcription units (MRTUs) in 6-well plates using FuGene 6 reagent (Roche; 3 ml FuGene/1 mg DNA). The MRTU constructs are regulated by a cis-regulating element (promoter). […] A major difference between the CIS and TRANS system is that in CIS activities of endogenous TFs are measured, whereas the TRANS assay evaluates changes in activities of exogenous, chimeric NR-Gal4 proteins. […] At the end of 24 hour incubation, total RNA was isolated using TriZol reagent (Invitrogen). The isolated RNA is then reverse-transcribed using oligo(dT) primer and Mo-MLV reverse transcriptase (Invitrogen) with DNAse I (Ambion) treatment for 30 min. The one-tenth of the produced cDNA was amplified by PCR using Taq DNA polymerase (Invitrogen) and two reporter sequence-specific primers. The PCR products were fluorescently labeled by primer extension with 6-arboxyfluorescein (6-FAM) 5'-labeled reporter sequence-specific primer (2 min at 95 C, 20 s at 68 C and 10 min at 72 C) and these products were digested with 5U of HpaI (New England Biolabs) for 2h at 37 C. The fragments were purified using Qiaquick PCR columns (Qiagen), analyzed on an ABI 3130xL genetic analyzer (Applied Biosystems) with peak positions identified by using a set of X-rhodamine (ROX)-labeled MapMarker1000 molecular weight standards (BioVentures). The raw capillary electrophoresis data was processed using Attagraph software (Attagene).

SMILES | outcome | AC50
CCCCCCC1CCCC(=O)O1 (stereo not given) | inactive | 
O=[N+]([O-])c1ccccc1C(F)(F)F | inactive | 
CC(C)(Oc1ccc(Cl)cc1)C(=O)O | inactive | 
O=C1CCCCCCCCCCCCCC1 | inactive | 
NC(=O)c1ccc(N)cc1 | inactive | 
O=C(O)c1ccccc1C(=O)O | inactive | 
O=C(C1CCCCC1)N1CC(=O)N2CCc3ccccc3C2C1 (stereo not given) | inactive | 
Cc1ccnc(N)c1 | inactive | 
CCCCCCCCCC/C=C/C1CC(=O)OC1=O (stereo not given) | inactive | 
CC(=O)Nc1c(I)c(NC(C)=O)c(I)c(C(=O)O)c1I | inactive | 
O=C1NC(=O)C2CC=CCC12 (stereo not given) | inactive | 
O=C(CC(C(=O)OC1CCCCC1)S(=O)(=O)O)OC1CCCCC1 (stereo not given) | inactive | 
CC/C=C\CC/C=C/C(OCC)OCC |  | 147 µM (active)
C/C=C(\C)C(=O)OCC/C=C\CC | inactive | 
O=C(C(=O)c1ccccc1)c1ccccc1 | inactive | 
COc1ccccc1OCC(O)CO (stereo not given) | inactive | 
CCCCC(CC)COC(=O)CS (stereo not given) | inactive | 
COc1ccc2ccccc2c1 | inactive | 
OCCc1ccccn1 | inactive | 
CC1=C(CC(=O)O)c2cc(F)ccc2/C1=C\c1ccc(S(C)=O)cc1 (stereo not given) | inactive | 

SMILES | outcome | AC50
CN(C)CCC(c1ccc(Cl)cc1)c1ccccn1 (stereo not given) | inactive | 
CCOC(=O)c1ccccc1 | inactive | 
COC(=O)[C@]1(C)CCC[C@@]2(C)[C@H]1CC=C1C=C(C(C)C)CC[C@@H]12 | inactive | 
CNC(=C[N+](=O)[O-])NCCSCc1csc(CN(C)C)n1 | inactive | 
C=CCOC(=O)C(=C)C | inactive | 
C[Si](C)(C)O[Si](C)(C)O[Si](C)(C)C | inactive | 
c1ccc(CNc2ncnc3nc[nH]c23)cc1 | inactive | 
CN(C)CCCN1c2ccccc2CCc2ccc(Cl)cc21 |  | 11.1 µM (active)
CC/C=C\CCO | inactive | 
CCCc1c(OCCCCc2nn[nH]n2)ccc(C(C)=O)c1O | inactive | 
NCc1ccccc1 | inactive | 
CC(C)n1c(/C=C/[C@@H](O)C[C@@H](O)CC(=O)O)c(-c2ccc(F)cc2)c2ccccc21 | inactive | 
CN(C)N=Nc1ccccc1 | inactive | 
Cc1ccccc1S(N)(=O)=O | inactive | 
Brc1ccc(Oc2ccc(Br)cc2)cc1 | inactive | 
NC(=O)c1ccc([N+](=O)[O-])cc1Cl | inactive | 
CCCC[N+]1(C)CCCC1 | inactive | 
CC/C=C/CCO | inactive | 
CC(O)(P(=O)(O)O)P(=O)(O)O | inactive | 
CC1=C(CC=O)C(C)(C)CCC1 | inactive | 
